This is a sample that favours compounds with a hit; in the whole collection about 1.3% have one here.
RPL19A TOR yeast: yeast TOR pathway RPL19A-GFP modulation | hit rate 0.3% among 330,000 | S. cerevisiae RPL19A-GFP strain, flow cytometry, 3 h; active compounds read low | percent response vs DMSO, % at 10 µM;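 active = percent response vs DMSO below 50%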;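 also: median channel GFP fluorescence of the barcoded RPL19A-GFP strain; lower means less RPL19A-GFP as with rapamycin TOR inhibition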
LAP4 TOR yeast: yeast TOR pathway LAP4-GFP modulation. S. cerevisiae LAP4-GFP multiplex, flow cytometry GFP, 3 h; median GFP as percent of DMSO wells. GFP response vs DMSO, % at 10 µM. hit rate 0.34% among 320,000. AID 2023;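 active = GFP response vs DMSO above a set limit, about the screen mean plus 3 SD, cut at about 150% in these data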
MEP2 TOR yeast: modulators of TOR pathway MEP2-GFP in S. cerevisiae | S. cerevisiae MEP2-GFP strain, flow cytometry GFP, 3 h; 100% = DMSO control level | GFP response vs DMSO, % at 10 µM | hit rate 0.51% among 330,000;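 active = GFP response versus DMSO above a set limit, roughly screen mean plus 3 SD, cut at about 180% in these data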;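 also: median GFP fluorescence of the barcode-gated MEP2-GFP cells per well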
Efflux pump inh: blocks antifungal efflux pumps in multiplex yeast assay | S. cerevisiae Candida pump triplex, Nile Red efflux | AID 485275 | inhibition, % at 10 µM | hit rate 0.44% among 330,000;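 active = plate passing quality check with inhibition over a set limit, or well fluorescence over plate mean plus 4 SD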;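 also: Nile Red retained in pooled yeast measured as flow cytometry median fluorescence; higher means more Nile Red kept so more efflux inhibition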
AGP1-GFP MLPCN: yeast TOR pathway AGP1-GFP modulation; GFP response vs DMSO, % at 10 µM; S. cerevisiae AGP1-GFP multiplex flow cytometry, 3 h; GFP as percent of DMSO wells; hit rate 0.02% among 320,000; AID 2066;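 active = GFP response relative to DMSO above a set limit, near screen average plus 3 SD, cut at about 150% in these data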;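 also: median GFP channel fluorescence of the gated AGP1 strain per well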
CIT2-GFP yeast: yeast TOR pathway CIT2-GFP modulation. S. cerevisiae CIT2-GFP strain, flow cytometry, 3 h; 100 means same as DMSO wells. GFP response vs DMSO, % at 10 µM. hit rate 0.065% among 320,000. AID 2029;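 active = GFP response relative to DMSO above a set limit, near the screen mean plus 3 SD, cut at about 150% in these data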;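 also: ratio of well median GFP fluorescence to mean of DMSO wells on the plate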
Yeast cmpd fluor: counter-screen for efflux pump inhibitors: compound fluorescence | fluorescence ratio to DMSO, % at 10 µM | hit rate 4% among 1,700 | S. cerevisiae AD/pABC3, flow cytometry | shares compounds with Efflux pump inh;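 active = fluorescence ratio to DMSO above its plate's cutoff, the plate mean ratio plus 5 SD, cut at about 210% in these data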;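 also: unstained yeast with no Nile Red so the signal is compound autofluorescence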
CaMdr1 efflux inh: blocks the Candida albicans Mdr1 efflux pump in yeast; S. cerevisiae AD/CaMDR1, Nile Red efflux, flow cytometry; shares compounds with Efflux pump inh; hit rate 1% among 1,700; inhibition, % at 10 µM; in the data active = inhibition above about 26%;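 also: higher means more Nile Red retained so more efflux inhibition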
CaCdr2 efflux inh: inhibitors of Candida albicans Cdr2 efflux pump; shares compounds with Efflux pump inh; S. cerevisiae AD/CaCDR2, Nile Red retention, flow cytometry; Nile Red retention ratio vs DMSO, % at 10 µM; hit rate 4% among 1,700; AID 588520; in the data active = Nile Red retention ratio vs DMSO above about 190%;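 also: higher ratio means more blocking of Cdr2 efflux of the dye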
CaCdr1 efflux inh: inhibitors of Candida albicans Cdr1 efflux pump; shares compounds with Efflux pump inh; S. cerevisiae AD/CaCDR1, Nile Red efflux, flow cytometry; inhibition, % at 10 µM; hit rate 1% among 1,700;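 active = inhibition above the screen-wide mean plus twice its standard deviation, cut at about 32% in these data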
Of the large screens only hits and unclear results are named; the others gave an inactive call (follow-up assays come after a bar, where shown).

CC(=O)Nc1ccc(Oc2ccc([N+](=O)[O-])cc2Cl)cc1	none
O=S(=O)(c1ccc(F)cc1)N(CCO)CC(O)Cn1c2ccccc2c2ccccc21 (configuration not stated)	none
CC(=O)c1cc2c(cc1NC(=O)CCc1c(C)nc3ncnn3c1C)OCO2	none
CCOC(=O)c1nc(Nc2ccccc2C)c2ccccc2n1	Efflux pump inh 0.9 | Yeast cmpd fluor inactive | CaMdr1 efflux inh inactive | CaCdr2 efflux inh inactive | CaCdr1 efflux inh inactive
COc1cc2c(cc1OC)C(=O)N1[C@H]3c4cc(C)ccc4OC[C@@H]3[C@H](c3ccccc3)[C@]1(C)C(=O)N2	none | Yeast cmpd fluor inactive | CaMdr1 efflux inh inactive | CaCdr2 efflux inh inactive | CaCdr1 efflux inh inactive
CC1CCCCN1CCCNC(=O)C1CCCN(c2ncnc3c2nc2n3CCCCC2)C1 (configuration not stated)	none
COc1ccc(CCN2C(=O)c3ccccc3NC2c2cc(Cl)c(O)c(OC)c2)cc1 (configuration not stated)	none
CC(C)C(C(=O)O)N1C(=O)/C(=C/C=C/c2ccco2)SC1=S (configuration not stated)	Efflux pump inh 1.2 | Yeast cmpd fluor inactive | CaMdr1 efflux inh inactive | CaCdr2 efflux inh inactive | CaCdr1 efflux inh inactive
O/N=C/c1ccc(-c2cc(Cl)ccc2Cl)o1	Efflux pump inh 11 | Yeast cmpd fluor inactive | CaMdr1 efflux inh inactive | CaCdr2 efflux inh inactive | CaCdr1 efflux inh inactive
COc1ccc2c(-c3ccc(OCCN4CCOCC4)cc3)c(-c3ccccc3OC)sc2c1	none (no result: RPL19A TOR yeast, LAP4 TOR yeast, MEP2 TOR yeast, AGP1-GFP MLPCN, CIT2-GFP yeast) | Yeast cmpd fluor inactive | CaMdr1 efflux inh inactive | CaCdr2 efflux inh inactive | CaCdr1 efflux inh inactive
COc1cc(CNC(C)(C)CO)cc(Br)c1OCc1ccc(Cl)cc1	Efflux pump inh 6.4 | Yeast cmpd fluor inactive | CaMdr1 efflux inh inactive | CaCdr2 efflux inh inactive | CaCdr1 efflux inh inactive
COc1ccccc1N1CCN(C(=O)c2cc(-c3cccs3)on2)CC1	Efflux pump inh 0.7 | Yeast cmpd fluor inactive | CaMdr1 efflux inh inactive | CaCdr2 efflux inh inactive | CaCdr1 efflux inh inactive
Cc1c(C(=O)N/N=C/c2c(O)ccc3ccccc23)nnn1-c1nonc1N	Efflux pump inh 1.0 | Yeast cmpd fluor inactive | CaMdr1 efflux inh inactive | CaCdr2 efflux inh inactive | CaCdr1 efflux inh inactive
CCOc1ccc(NC(=O)CCNS(=O)(=O)c2ccc3c(c2)c(=O)n(C)c(=O)n3C)cc1	Efflux pump inh 6.7 | Yeast cmpd fluor inactive | CaMdr1 efflux inh inactive | CaCdr2 efflux inh inactive | CaCdr1 efflux inh inactive
CC1=C(C(=O)NCc2ccccc2)C(c2cccnc2)n2ncnc2N1 (configuration not stated)	none
CC(C)(C)OC(=O)NCc1ccc(CNC(=O)c2nc[nH]c2C(=O)N2CCc3ccccc3C2)cc1	none
O=C(C1COc2ccccc2O1)N1CCN(c2nc3c(F)cc(F)cc3s2)CC1 (configuration not stated)	none
Cc1ccc(-n2ncc3c2CCCC3NC(=O)CCc2c(C)noc2C)cc1C (configuration not stated)	none
CCN(CC)c1ccc(/C=C2\CCC(/C=N/NC(=O)c3ccc(=O)n(C)c3)=C2N2CCOCC2)cc1	Efflux pump inh 1.0 | Yeast cmpd fluor inactive | CaMdr1 efflux inh inactive | CaCdr2 efflux inh inactive | CaCdr1 efflux inh inactive
O=C(Oc1ccc2c(=O)c(Oc3ccc4ccccc4c3)coc2c1)c1cncc(Br)c1	Efflux pump inh 1.2 | Yeast cmpd fluor inactive | CaMdr1 efflux inh inactive | CaCdr2 efflux inh inactive | CaCdr1 efflux inh inactive
CCc1cccc(NC(=O)CN(C)S(=O)(=O)c2cccs2)c1	none
CCOC(=O)c1ccccc1NC(=O)c1cn(-c2ccc(OC)cc2)c(=O)c2ccccc12	Efflux pump inh 15 | Yeast cmpd fluor inactive | CaMdr1 efflux inh inactive | CaCdr2 efflux inh inactive | CaCdr1 efflux inh inactive
O=C(CSc1ncccc1C(=O)O)NC12CC3CC(CC(C3)C1)C2	Efflux pump inh 0.5 | Yeast cmpd fluor inactive | CaMdr1 efflux inh inactive | CaCdr2 efflux inh inactive | CaCdr1 efflux inh inactive
COc1cccc(CC(=O)Nc2cc(S(=O)(=O)N3CCOCC3)ccc2N2CCN(C)CC2)c1	none
Cc1nn(-c2ccccc2)c(C)c1NC(=O)COC(=O)CC(C)c1ccccc1 (configuration not stated)	none
Cc1ccc2c(c1)[C@H]1[C@H](CO2)[C@H](c2ccccc2)[C@]2(C)C(=O)Nc3cc(F)c(F)cc3C(=O)N12	none | Yeast cmpd fluor inactive | CaMdr1 efflux inh inactive | CaCdr2 efflux inh inactive | CaCdr1 efflux inh inactive
CCOc1ccc(S(=O)(=O)N2CCCC(C(=O)Nc3cccc(C)c3)C2)cc1 (configuration not stated)	none
O=C1/C(=C/C=C/c2ccco2)SC(=S)N1c1ccc(O)cc1	none
Cc1cccc(S(=O)(=O)Nc2nc3ccccc3nc2Nc2ccc3c(c2)OCO3)c1	Efflux pump inh 10.0 | Yeast cmpd fluor inactive | CaMdr1 efflux inh inactive | CaCdr2 efflux inh inactive | CaCdr1 efflux inh inactive
COc1ccccc1CNC(=O)COc1ccccc1OC	Efflux pump inh 1.0 | Yeast cmpd fluor inactive | CaMdr1 efflux inh inactive | CaCdr2 efflux inh inactive | CaCdr1 efflux inh inactive
CCOC(=O)c1cccc(NC(=O)COc2ccc([N+](=O)[O-])cc2)c1	none
Cc1cc(C)n(CC(=O)NNC(=O)c2ccc(OC(F)(F)F)cc2)n1	none
COc1ccc(-c2nnc(NC(=O)c3ccc(F)cc3)o2)cc1	Efflux pump inh 1.0 | Yeast cmpd fluor inactive | CaMdr1 efflux inh inactive | CaCdr2 efflux inh inactive | CaCdr1 efflux inh inactive
CCOc1ccc(-c2c(C(=O)N/N=C/c3ccccc3)nnn2-c2nonc2N)cc1	none | Yeast cmpd fluor inactive | CaMdr1 efflux inh inactive | CaCdr2 efflux inh inactive | CaCdr1 efflux inh inactive
O=C(c1ccoc1)N1CCC2(CC1)Oc1ccc(F)cc1C(=O)C21CC(c2ccccc2)=NO1 (configuration not stated)	Efflux pump inh 67 | Yeast cmpd fluor inactive | CaMdr1 efflux inh 95 | CaCdr2 efflux inh inactive | CaCdr1 efflux inh 43
Nc1c(N(CCC2=CCCCC2)C(=O)CCCOc2ccccc2)c(=O)[nH]c(=O)n1Cc1ccccc1	none

High-throughput results deposited in PubChem BioAssay by NMMLSC.
